Test results published in PubChem BioAssay.
The source made the active and inactive calls. Unless noted, the rule behind the calls is not given here.

Key:
[1] = circadian clock period modulators, cell-based, LOPAC library, luminescence reporter (AID 2774); details: circadian reporter cells, at 7 µM, actives lie on both sides;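 note: values are relative to mean of DMSO wells on each plate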
[2] = hESC survival regulators, cell-based (AID 493140); details: human embryonic stem cell survival screen; stronger effect = higher value;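 note: cells exposed to compounds for four days before counting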
[3] = test system: Hepatitis C virus NS3 helicase; test: HCV NS3 helicase inhibitors, primary screen, biochemical, fluorescence polarization, LOPAC1280 library (AID 687035; in the data active = inhibition above about 37%); details: Purified HCV NS3 helicase, Cy5-dT15 ssDNA binding fluorescence polarization; stronger effect = higher value; concentration not given here
[4] = Cy5 fluorescence quenching or enhancement artefacts, artefact control for HCV NS3 helicase inhibitor project, biochemical, LOPAC1280 (AID 687037); details: Cy5-DNA-NS3h complex fluorescence interference counterscreen
[5] = LFS_MB_1R medulloblastoma cell growth inhibition, synergistic combos for chromothripsis tumors, cisplatin or BGB combos (AID 1671452; in the data active = inhibition above about 80%;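 note: cells exposed for 96 hours before readout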); details: LFS_MB_1R medulloblastoma cells, stronger effect = higher value
[6] = CRL2098 osteosarcoma cell growth inhibition, synergistic combos for chromothripsis tumors, BGB or cisplatin IC20 combos (AID 1671454; in the data active = inhibition above about 80%;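 note: cells exposed for 96 h before readout; 0% = vehicle DMSO and 100% = killing by high DMSO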); details: CRL2098 osteosarcoma cells, drug combinations, stronger effect = higher value
[7] = HD-MB03 medulloblastoma cell growth inhibition, synergistic combos for chromothripsis tumors, BGB or cisplatin IC20 combos (AID 1671455; in the data active = inhibition above about 83%;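 note: 0% = vehicle DMSO and 100% = high DMSO as cytotoxic control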); details: HD-MB03 medulloblastoma cells, stronger effect = higher value
[8] = UWB1.289 ovarian carcinoma cell growth inhibition, synergistic combos for chromothripsis tumors, BGB or cisplatin combos (AID 1671456; in the data active = inhibition above about 80%;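 note: cells exposed to compound for four days; 0% = vehicle DMSO and 100% = killing by high DMSO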); details: UWB1.289 ovarian carcinoma cells, stronger effect = higher value
[9] = LFS_MB_2R medulloblastoma cell growth inhibition, synergistic combos for chromothripsis tumors, cisplatin combos (AID 1671457; in the data active = inhibition above about 80%;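 note: cells exposed to compound for four days before readout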); details: LFS_MB_2R medulloblastoma cells, stronger effect = higher value
[10] = MDA-MB-436 breast carcinoma cell growth inhibition, synergistic combos for chromothripsis tumors, BGB or cisplatin combos (AID 1671458); details: MDA-MB-436 breast carcinoma growth inhibition, drug combinations, stronger effect = higher value;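 note: cells exposed for 96 hours; 0% = vehicle DMSO and 100% = killing by high DMSO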
[11] = UWB1.289_BRCA1 ovarian cancer growth, cell-based, BGB or cisplatin combinations (AID 1671459; in the data active = inhibition above about 80%); details: UWB1.289 BRCA1 ovarian carcinoma, drug combinations, stronger effect = higher value
[12] = human astrocyte viability loss, single and combined drugs, cytotoxicity control for chromothriptic childhood tumor combination screen, cell-based, BGB or cisplatin IC20 combos (AID 1671460; in the data active = inhibition above about 80%;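 note: cells exposed to compounds for 96 hours before viability readout; 0% = vehicle and 100% = killing control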); details: Human astrocytes, drug combinations, stronger effect = higher value
[13] = growth inhibition of BT084 medulloblastoma cells, cell-based, ICGC_MB145, cisplatin and BGB IC40 combos (AID 1671461; in the data active = inhibition above about 80%;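 note: cells exposed to drugs for 96 hours; 0% = vehicle DMSO and 100% = high DMSO full killing control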); details: drug combinations, stronger effect = higher value
[14] = growth inhibition of RCMB18 medulloblastoma cells, cell-based, cisplatin and BGB IC40 combos (AID 1671462; in the data active = inhibition above about 80%;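 note: cells exposed to compound for four days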); details: stronger effect = higher value
[15] = growth inhibition of CRL1545 osteosarcoma cells, cell-based, cisplatin and BGB IC20 combos (AID 1671464; in the data active = inhibition above about 80%;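 note: cells exposed to compound for 96 hours before readout; 0% = vehicle DMSO and 100% = high DMSO killing control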); details: stronger effect = higher value
[16] = kinase inhibitors against Plasmodium liver-stage infection, cell-based, known kinase inhibitor set, luminescence, hepatoma host viability (AID 624392); details: Plasmodium liver stage in hepatoma cells, luciferase luminescence, concentration not given here; liver cell % of control: measured here: host liver cell viability; parasite % of control: stronger effect = lower value;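 note: infected cells incubated roughly two days before readout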
[17] = phospholipid biosynthesis inhibitors in animal cells, primary screen, cell-based, LOPAC library, screen 4 (AID 1347384); details: phospholipid biosynthesis inhibition screen, at 10 µM
[18] = measured here: combination with BGB IC40, at 0.05 µM
[19] = measured here: combination with cisplatin, at 0.5 µM
[20] = measured here: combination with cisplatin, at 5 µM
[21] = measured here: combination with BGB at IC20, at 0.5 µM
[22] = measured here: combination with cisplatin at IC20, at 0.5 µM
[23] = measured here: combo with BGB at IC20, at 0.5 µM
[24] = measured here: combo with cisplatin at IC20, at 0.5 µM
[25] = measured here: inhibition with BGB combination, at 0.05 µM
[26] = measured here: inhibition with cisplatin combination, at 0.05 µM
[27] = measured here: BGB combination, at 0.5 µM
[28] = measured here: BGB combination, at 5 µM
[29] = measured here: cisplatin combination, at 0.5 µM
[30] = measured here: cisplatin combination, at 5 µM
[31] = BGB combination, concentration series, at 5 µM
[32] = cisplatin combination, concentration series, at 5 µM
[33] = measured here: combo with BGB IC20, at 0.5 µM
[34] = measured here: combo with cisplatin IC20, at 0.5 µM
[35] = cisplatin combination, at 0.5 µM
[36] = measured here: BGB IC40 combination 0.05 uM, at 0.05 µM
[37] = measured here: BGB IC40 combination, at 0.05 µM
[38] = measured here: with BGB IC20 combination, at 0.5 µM
[39] = measured here: with cisplatin IC20 combination, at 0.5 µM

COc1ccc2[nH]c(I)c(CCNC(C)=O)c2c1
period change [1]: -0.075 h (inactive)

COC(=O)/C=C/c1cc(O)ccc1O
survival [2]: 85.3 (inactive)

NS(=O)(=O)c1cccc2c1c([N+](=O)[O-])cc1nc(O)c(O)nc12
period change [1]: 0.35 h (inactive)
inhibition [3]: -6% (inactive)
fluorescence ratio (interference) [4]: 1 (inactive)

C=CC(=O)c1ccc2ccccc2c1
survival [2]: 46.4 (inactive)

Cc1cccc(C)c1NC(=O)C[N+](C)(C)C
period change [1]: 0.05 h (inactive)

FC(F)(F)c1cc(CO[C@H]2CCCN[C@H]2c2ccccc2)cc(C(F)(F)F)c1
period change [1]: 0 h (inactive)

CC(C)C1C2CCC(C2)C1N (centres undefined)
period change [1]: -0.025 h (inactive)

Cc1nc2sccn2c(=O)c1CCN1CCC(=C(c2ccccc2)c2ccc(F)cc2)CC1
period change [1]: -0.05 h (inactive)
inhibition [3]: -1% (inactive)
fluorescence ratio (interference) [4]: 1 (inactive)

O=c1cc(N2CCOCC2)oc2c1ccc1ccccc12
inhibition ([5]; at 0.5 µM): -3.28% (inactive)
inhibition [5, 18]: -8.81%
inhibition [5, 19]: -5.09%
inhibition [5, 20]: 16.4%
inhibition ([6]; at 0.5 µM): -13.1% (inactive)
inhibition [6, 21]: -40.8%
inhibition [6, 22]: 19.4%
inhibition ([7]; at 0.5 µM): 3.57% (inactive)
inhibition [7, 23]: 4.4%
inhibition [7, 24]: -1.01%
inhibition ([8]; at 0.5 µM): -1.52% (inactive)
inhibition [8, 25]: 2.55%
inhibition [8, 26]: -7.12%
inhibition ([9]; at 0.5 µM): 0.24% (inactive)
inhibition [9, 19]: 7.58%
inhibition [9, 20]: 0.815%
inhibition ([10]; at 0.5 µM): 2.45% (inactive)
inhibition [10, 27]: 5.3%
inhibition [10, 28]: -21.1%
inhibition [10, 29]: -2.44%
inhibition [10, 30]: -6.05%
inhibition [11, 31]: -2.5%
inhibition ([11]; at 0.5 µM): -1.77% (inactive)
inhibition [11, 32]: 4.97%
inhibition ([12]; at 0.5 µM): 1.74% (inactive)
inhibition [12, 33]: -0.854%
inhibition [12, 34]: 0.235%
inhibition ([13]; at 0.5 µM): -4.41% (inactive)
inhibition [13, 35]: -0.482%
inhibition ([13]; cisplatin combination, at 5 µM): -111%
inhibition [13, 36]: -19.7%
inhibition ([13]; single agent, at 5 µM): 2.3%
inhibition ([14]; at 0.5 µM): -17.7% (inactive)
inhibition ([14]; cisplatin combo, at 5 µM): 21.8%
inhibition [14, 37]: -2.3%
inhibition [14, 19]: -18.7%
inhibition ([14]; single agent, at 5 µM): 1.08%
inhibition ([15]; at 0.5 µM): 11.6% (inactive)
inhibition [15, 38]: -23.5%
inhibition [15, 39]: 28%
inhibition ([15]; single agent, at 0.05 µM): -4.12%
inhibition ([15]; single agent, at 5 µM): -7.26%

COc1cc(C=O)c([N+](=O)[O-])cc1OC
inhibition ([5]; at 0.5 µM): -20.1% (inactive)
inhibition [5, 18]: -4.39%
inhibition [5, 19]: -40%
inhibition [5, 20]: -37.8%
inhibition ([6]; at 0.5 µM): -33.8% (inactive)
inhibition [6, 21]: -36.3%
inhibition [6, 22]: -11%
inhibition ([7]; at 0.5 µM): -11.8% (inactive)
inhibition [7, 23]: -17.8%
inhibition [7, 24]: -8.28%
inhibition ([8]; at 0.5 µM): -8.53% (inactive)
inhibition [8, 25]: 3.53%
inhibition [8, 26]: -7.7%
inhibition ([9]; at 0.5 µM): -7.6% (inactive)
inhibition [9, 19]: -4.15%
inhibition [9, 20]: 0.394%
inhibition ([10]; at 0.5 µM): -6.2% (inactive)
inhibition [10, 27]: -13%
inhibition [10, 28]: -6.36%
inhibition [10, 29]: 1.75%
inhibition [10, 30]: 6.49%
inhibition [11, 31]: 0.582%
inhibition ([11]; at 0.5 µM): -4.66% (inactive)
inhibition [11, 32]: -5.09%
inhibition ([12]; at 0.5 µM): -7.65% (inactive)
inhibition [12, 33]: -3.78%
inhibition [12, 34]: -9.79%
inhibition ([13]; at 0.5 µM): 1.74% (inactive)
inhibition [13, 35]: 3.64%
inhibition ([13]; cisplatin combination, at 5 µM): -6.4%
inhibition [13, 36]: 80.8%
inhibition ([13]; single agent, at 5 µM): 1.94%
inhibition ([14]; at 0.5 µM): -0.87% (inactive)
inhibition ([14]; cisplatin combo, at 5 µM): -1.64%
inhibition [14, 37]: 1.84%
inhibition [14, 19]: 9.53%
inhibition ([14]; single agent, at 5 µM): -21.6%
inhibition ([15]; at 0.5 µM): -4.03% (inactive)
inhibition [15, 38]: -16.1%
inhibition [15, 39]: 2%
inhibition ([15]; single agent, at 0.05 µM): -14.2%
inhibition ([15]; single agent, at 5 µM): -34.2%

N#C/C(=C\c1ccc(O)c(O)c1)C(=O)NCCCc1ccccc1
period change [1]: 0.005 h (inactive)
inhibition [3]: -2% (inactive)
fluorescence ratio (interference) [4]: 1 (inactive)

O=C(OCCN1CCCCC1)c1c[nH]c2ccccc12
period change [1]: -0.005 h (inactive)

C#CCN1C(C)=C(C(=O)OC)C(c2cccc([N+](=O)[O-])c2)C(C(=O)OCC)=C1C (centres undefined)
period change [1]: -0.025 h (inactive)
inhibition [3]: 1% (inactive)
fluorescence ratio (interference) [4]: 0.9 (inactive)

COC(=O)c1c(-c2cc(OC)c(OC)c(OC)c2)c2ccnc(OCc3ncccn3)c2c(=O)n1Cc1ccnc(C)c1
period change [1]: 0.03 h (inactive)

COc1[nH]c2ccc(F)cc2c1C(=O)OCC1CCN(CCNS(C)(=O)=O)CC1
period change [1]: -0.015 h (inactive)

Cc1c(CC(C)(C)C(=O)O)n(Cc2ccc(Cl)cc2)c2ccc(F)cc12
period change [1]: -0.04 h (inactive)

COc1cc2c(cc1C(F)(F)F)N(C(=O)Nc1cc(F)cc(-c3cccnc3)c1)CC2
period change [1]: 0.195 h (inactive)

CCOC(=O)C12CC1/C(=N\O)c1ccccc1O2 (centres undefined)
inhibition [3]: 0% (inactive)
fluorescence ratio (interference) [4]: 1 (inactive)

CN(C)C(=O)n1nnnc1Cc1ccc(-c2ccccc2)cc1
inhibition [3]: -2% (inactive)
fluorescence ratio (interference) [4]: 1 (inactive)

COc1ccc(OC)c2c(=S)c3ccccc3[nH]c12
liver cell % of control [16]: 97.2%
parasite % of control [16]: 125% (inactive)

CS(=O)(=O)c1cccc(CNc2nc(Nc3ccc4c(c3)CCC(=O)N4)ncc2C(F)(F)F)c1
outcome [17]: inactive

COc1cc2nc(N3CCCN(C)CC3)nc(NC3CCN(Cc4ccccc4)CC3)c2cc1OC
inhibition [3]: 3% (inactive)
fluorescence ratio (interference) [4]: 1 (inactive)
outcome [17]: inactive

Nc1ccc(-c2ccc3ncc4ccc(=O)n(-c5cccc(C(F)(F)F)c5)c4c3c2)cn1
inhibition ([5]; at 0.5 µM): -12.4% (inactive)
inhibition [5, 18]: -33.9%
inhibition [5, 19]: -17%
inhibition [5, 20]: 48.5%
inhibition ([6]; at 0.5 µM): 47.4% (inactive)
inhibition [6, 21]: 49.5%
inhibition [6, 22]: 49.4%
inhibition ([7]; at 0.5 µM): 39.9% (inactive)
inhibition [7, 23]: 13.5%
inhibition [7, 24]: 69.9%
inhibition ([8]; at 0.5 µM): 49.8% (inactive)
inhibition [8, 25]: -0.684%
inhibition [8, 26]: 1.16%
inhibition ([9]; at 0.5 µM): 2.91% (inactive)
inhibition [9, 19]: 17.6%
inhibition [9, 20]: 76.8%
inhibition ([10]; at 0.5 µM): 12% (inactive)
inhibition [10, 27]: 0.276%
inhibition [10, 28]: 32.6%
inhibition [10, 29]: -4.07%
inhibition [10, 30]: 57.7%
inhibition [11, 31]: 98.8%
inhibition ([11]; at 0.5 µM): 52.1% (inactive)
inhibition [11, 32]: 104%
inhibition ([12]; at 0.5 µM): 76.8% (inactive)
inhibition [12, 33]: 71%
inhibition [12, 34]: 77.3%
inhibition ([13]; at 0.5 µM): 21.2% (inactive)
inhibition [13, 35]: 28.2%
inhibition ([13]; cisplatin combination, at 5 µM): 33.5%
inhibition [13, 36]: -29.9%
inhibition ([13]; single agent, at 5 µM): 41.3%
inhibition ([14]; at 0.5 µM): 16.5% (inactive)
inhibition ([14]; cisplatin combo, at 5 µM): 59.1%
inhibition [14, 37]: -1.59%
inhibition [14, 19]: 23.5%
inhibition ([14]; single agent, at 5 µM): 62.1%
inhibition ([15]; at 0.5 µM): 79.5% (inactive)
inhibition [15, 38]: 69.2%
inhibition [15, 39]: 84.4%
inhibition ([15]; single agent, at 0.05 µM): -3.59%
inhibition ([15]; single agent, at 5 µM): 98.4%
